Compound activity (PubChem BioAssay)
MARV entry inh: Marburg virus entry inhibition; 6.5% of 18,000 active; Potency, µM (series often up to 49.2 µM), inactives show at the highest dose activity change, negative = inhibition, most hits filed as inhibitors; Marburg virus pseudotype entry/binding inhibition, cell-based
Lassa entry: blocks Lassa virus binding or cell entry; AID 720533; 4.1% of 18,000 active; Lassa virus pseudotyped entry inhibition, cell-based qHTS; Potency, µM (titrated, usually from 49.2 µM), without a hit: top-dose activity change, negative = inhibition, actives largely listed as inhibitors
* hit, by the source's call; ? = inconclusive; / = not tested or not shown; ! = a repeat was not active; [ ] = another dose, or the depositor's remark. Compounds with a hit are over-represented: about 8.6% of the library has one in this group of screens. Calls come from the whole dose curve; tested in HEK293 cells. % is set by controls: 0 for no effect and ±100 for the full control effect; potency is the fitted concentration of half-maximal effect.

SMILES	MARV entry inh	Lassa entry
NC(=O)[C@@H]1CCCN1C(=O)c1cc(NC(=O)c2ccccc2)cc2ncn(C3CCCC3)c12	11%	-1%
C#CCCCON=C1C[C@@H](O)[C@H](O)[C@H]2[C@@H]3C(=O)N(C[C@@H]4CCCO4)C(=O)[C@@H]3CC[C@@H]12	3%[8.59 µM]	26%[8.59 µM]
Cc1ccccc1CN1[C@@H](CC(C)C)COc2c(Cl)cccc2S1(=O)=O	-24%	15%
C[C@H]1CN(c2ccccc2)C(=O)[C@H]1CC(=O)Nc1ccc(Br)cc1	-9%	25%
COc1cccc(C2(CC(=O)N3CCCCC3CO)CC(=O)N(C)C2=O)c1 (centres undefined)	-28%	-6%
C[C@H]1[C@H]2CC[C@H]3C4CC=C5C[C@@H](N(C)C)CC[C@]5(C)C4CC[C@]23CN1C (some centres undefined)	11µM*	-26%
CC(C)Nc1ccc(Nc2ccccc2)cc1	28µM*	?
Cc1cc(C(C)(C)CC(C)(C)C)ccc1OCCOCC[N+](C)(C)Cc1ccccc1	11µM*	?
Oc1cc2c(cc1O)[C@H]1c3ccc(O)c(O)c3OC[C@@]1(O)C2	?	-14%
COP(=S)(OC)Oc1ccc([N+](=O)[O-])cc1	11µM*	?
O=C(C1CCCCC1)N1C[C@H](O)[C@H](n2cc(C3CC3)nn2)C[C@@H]1c1ccc(Cl)cc1	-36%	-19%
COC(=O)C1=C(C(=O)OC)[C@@H]2N(C)c3ccccc3[C@@]23CCC(=O)N(CCCOC(C)C)C3=N1	-10%[8.59 µM]	-20%[8.59 µM]
COC1=C[C@@H](C(=O)N[C@H]2CCCC[C@H]2NC(C)=O)[C@@H](C)[C@H](c2ccccc2)CC1=O	-13%[8.59 µM]	?
C[C@@H]1O[C@@H](O[C@H]2C[C@@H](O)[C@]3(CO)[C@H]4[C@H](O)C[C@]5(C)[C@@H](C6=CC(=O)OC6)CC[C@]5(O)[C@@H]4CC[C@]3(O)C2)[C@H](O)[C@H](O)[C@H]1O	?	0.032µM*
C[N+](C)(C)CCOC(=O)C(O)(c1ccccc1)c1ccccc1	-10%	-17%
Cc1ccc(O)cc1Nc1ccnc2cc(-c3ccccn3)ccc12	14µM*	?
C/C(=C\c1ccco1)CN1CCOc2ccc(CN3CCC(Oc4cccnc4)CC3)cc2C1	?	2%
O=C(Nc1n[nH]c2nnc(-c3cccnc3)cc12)C1CC1	?	-25%
C#CCN1CC(=O)N(COC(=O)C2C(C=C(C)C)C2(C)C)C1=O (centres undefined)	-6%	-7%
CC(C)(O)C1O[C@H]2CC[C@@]3(C)[C@@](O)(CC[C@H]4Cc5c([nH]c6ccccc56)[C@@]43C)C2=CC1=O (some centres undefined)	?	32µM*!
COc1ccc(/C=C/C(=O)O)cc1OC	11%	35%
COC(=O)[C@H]1[C@@H](c2ccccc2)NC(=O)N(Cc2ccccc2)[C@@H]1C	?	-1%[8.59 µM]
C=CCN1C(=O)CC[C@@]23C1=NC(C(=O)OC)=C(C(=O)OC)[C@@H]2N(C)c1ccccc13	14%[8.59 µM]	14%[8.59 µM]
NCCc1c[nH]c2ccc(O)cc12	-10%	-11%
CN(c1ccc(NC(=O)NCCN2CCOCC2)cc1)c1ccnc(Nc2ccc(CS(C)(=O)=O)cc2)n1	-13%	72%
SMILES	MARV entry inh	Lassa entry
N#CC(C#N)=Cc1ccc([N+](=O)[O-])c(O)c1	16µM*!	?
CCS(=O)(=O)NCc1c(C)ncc2c1CCN(C(=O)c1csc(-c3cccs3)n1)C2	4%	-23%
Nc1c(N=Nc2ccc(-c3ccc(N=Nc4cc(S(=O)(=O)O)c5ccccc5c4N)cc3)cc2)cc(S(=O)(=O)O)c2ccccc12	13µM*	0%
COC(=O)CC=C[C@@H](C)[C@@H](C=NO[C@H](C)c1cn([C@@H]2COC[C@@H]2O)nn1)N[S+](=O)([O-])c1ccc(C)cc1	10%[8.59 µM]	4%[8.59 µM]
CN1CCC(C(=O)Nc2n[nH]c3nnc(-c4ccccc4)cc23)CC1	?	16%
CCN1C(=O)N(S(=O)(=O)c2ccc(C)cc2)C(c2ccccc2)C(C(=O)OC)=C1C (centres undefined)	17%[8.59 µM]	-2%[8.59 µM]
CC[N+]1(C)[C@@H]2CC[C@H]1CC(OC(=O)[C@H]1CC[C@@](C(=O)OC3C[C@H]4CC[C@@H](C3)[N+]4(C)CC)(c3ccccc3)c3ccccc31)C2 (some centres undefined)	-7%[17.8 µM]	-2%[17.8 µM]
COC1C(O)CC(=O)OC(C)C/C=C/C=C/[C@@H](OC2CCC(N(C)C)C(C)O2)C(C)C[C@@H](CC=O)[C@@H]1O[C@H]1OC(C)[C@H](O[C@@H]2C[C@@](C)(O)C(O)C(C)O2)C(N(C)C)C1O (some centres undefined)	6.3µM*	-20%
O=C1[C@H]2[C@@H]3[C@@H](O)[C@H](O)CC(=NOCc4ccccc4)[C@@H]3CC[C@H]2C(=O)N1c1ccc(F)cc1F	-9%[8.59 µM]	3%[8.59 µM]
CC=C[C@@H]1Oc2ccc(OC)cc2N2C(=O)[C@H](C)[C@@H](OCOC)[C@H]12	-23%[8.59 µM]	-6%[8.59 µM]
CC[C@H](C)[C@@H](C(=O)OC)N1Cc2ccccc2Oc2cc(Br)ccc2S1(=O)=O	-26%	4%
COc1ccc(OC[C@H]2CN3[C@H](c4ccc(Br)cc4)[C@H](C)CC[C@H]3C(=O)O2)cc1	-7%[8.59 µM]	11%[8.59 µM]
O=C1NCC2(CCN(CCc3ccccc3)CC2)O1	-10%	-8%
Cc1cnc(-n2ncc(C(=O)NCCc3cccnc3)c2C)nc1-c1cccs1	-19%	8%
C[C@@H]1[C@@H]2Cc3ccc(O)cc3[C@@]1(C)CCN2CCc1ccccc1	20µM*	?
COC(=O)N(C=Cc1ccc(OC)cc1)CCc1ccc(OC)c(OC)c1	3%[8.59 µM]	1%[8.59 µM]
CC[N+](CC)(CC)CCOc1cccc(OCC[N+](CC)(CC)CC)c1OCC[N+](CC)(CC)CC	14%	-3%
C=CC1CC(C=C)OP(=O)(OC[C@H](C)[C@@H](O[Si](C)(C)C(C)(C)C)[C@@H](C)C=C)O1 (some centres undefined)	49%	17%
O=C1C(SCCO)=C(SCCO)C(=O)c2ccccc21	3.5µM*	8.9µM*
Cc1ncc2c(c1CNC(=O)c1cncs1)CCN(C(=O)c1csc(-c3cccs3)n1)C2	35µM*	-21%
C[C@@H]1O[C@H](O[C@@H]2[C@H](C)O[C@H](O[C@@H]3[C@H](C)O[C@H](O[C@H]4CC[C@]5(C)[C@@H](CC[C@@H]6[C@H]5C[C@@H](O)[C@]5(C)[C@@H](C7=CC(=O)OC7)CC[C@]65O)C4)C[C@@H]3O)C[C@@H]2O)C[C@H](O)[C@@H]1O	0.89µM*	0.13µM*
CC(C)C[C@H]1C(=O)N2CCC[C@H]2[C@]2(O)O[C@](NC(=O)[C@@H]3C=C4c5cccc6[nH]c(Br)c(c56)C[C@H]4N(C)C3)(C(C)C)C(=O)N12	?	25µM*!
C[C@@H]([C@H](O)c1ccccc1)N(C)C	33%	4%
COc1cc(OC)c2c(-c3cccc(-c4ccc(CO)cc4)c3)cc(=O)oc2c1	1µM*	?
COc1ccc(OC[C@@H]2CC3[C@@H](CC[C@@H](C)[C@H]3c3ccc(Br)cc3)C(=O)O2)cc1 (some centres undefined)	-5%[8.59 µM]	6%[8.59 µM]
SMILES	MARV entry inh	Lassa entry
CN[C@@H](C)Cc1ccccc1	1%[107 µM]	-9%[107 µM]
COc1ccc(-c2oc3ccccc3c(=O)c2O)cc1OC	8%	4%
CCCN1CCCC(c2ccc(Nc3nc(Nc4cc(F)ccc4C(N)=O)c4cc[nH]c4n3)c(OC)c2)C1 (centres undefined)	7.9µM*	?
O=C(CCCN1CCC(n2c(=O)[nH]c3ccccc32)CC1)c1ccc(F)cc1	9%[17.8 µM]	-18%[17.8 µM]
Cc1cccc(CN2CCc3nnc(C(C)NC(=O)C4CCOCC4)n3CC2)c1 (centres undefined)	10%	-5%
C[C@@H]1CN(CCCn2c3ccccc3c3ccccc32)C[C@H](C)N1	7.9µM*	18µM*
C[C@@H]1CC[C@H]2C(=O)N(Cc3cccc([N+](=O)[O-])c3)C[C@H](O)CN2[C@@H]1c1cccc(Br)c1	-10%[8.59 µM]	/
COC(=O)C(C(=O)OC)[C@H]1c2ccccc2[C@@H]2C(=C[C@@H](C)[C@H]3C(=O)N(c4ccccc4)C(=O)[C@H]32)N1C(=O)OC	25%[8.59 µM]	-10%[8.59 µM]
CC(C)C[C@@H]1COc2cccc(F)c2S(=O)(=O)N1	15%	2%
CN1CCN(CCCN2c3ccccc3Sc3ccc(C(F)(F)F)cc32)CC1	16µM*	22µM*
CCn1c(-c2nonc2N)nc2c(C#CCN)ncc(OCCCN)c21	?	15%
C[C@@]1(C(=O)O)NCCc2cc(O)c(O)cc21	8.9µM*	-17%
CC(=O)[C@H](CC(C)C)NC(=O)[C@@H](CC(C)C)NC(=O)[C@H](CC(C)C)NC(=O)OCc1ccccc1	-87%	0.32µM*
